C diff growth: inhibitors of Clostridium difficile growth; Clostridium difficile clinical isolate growth, OD600, 24 h; hits give low values; AID 1259249; 0.25% of 86,000 active; growth activity, negative = inhibition, % at 16 µg/mL (by protocol);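 active = mean growth activity at or below -80% and every replicate also at or below -80%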
Tcruzi prolif: blocks T. cruzi growth in NIH3T3 culture | T. cruzi beta-gal in NIH3T3, GalScreen luminescence, 90 h | 5.9% of 77,000 active | inhibition, % at 8.34 µM;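 active = mean inhibition above about 93%, with at least 55% of replicates each passing it, limit read from the data, passing the limit was not always enough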
Pf Dd2 growth: inhibitors of Plasmodium falciparum Dd2 growth; 2.3% of 94,000 active; P. falciparum Dd2 growth, SYBR Green, 72 h; hits give low values; AID 1159554; activity change, % at 10 µM; in the data active = activity change below about -80%
A number is an active result; i = inactive; ? = inconclusive; nt = not tested or not shown; ! = a repeat was not active. Shown are actives, neighbours in structure and some others; about 6.8% of the full set was active somewhere.

SMILES	C diff growth	Tcruzi prolif	Pf Dd2 growth
C[C@@H]1CN([C@@H](C)CO)C(=O)c2cc(NC(=O)Nc3ccc4c(c3)OCO4)ccc2O[C@@H](C)CCCCO[C@H]1CN(C)C(=O)C1CCCCC1	i	i	i
O=C(C1CCC1)N1CC2(C1)[C@H](c1ccccc1)[C@H](CO)N2Cc1cccnc1	i	nt	i
CO[C@H]1CN(C)C(=O)c2cc(NC(=O)Nc3ccc(C(F)(F)F)cc3)ccc2OC[C@H](C)NC[C@H]1C	nt	i	-87.9
O=C(c1cccc(F)c1)N1CC(=O)N2[C@H](C1)[C@@H](c1ccc(-c3cccnc3)cc1)[C@@H]2CO	i	nt	-87.6
CCC(=O)N(C)C[C@H]1Oc2ncc(C#Cc3ccccc3)cc2C(=O)N([C@H](C)CO)C[C@H]1C	i	i	i
CCC(=O)N[C@@H]1C[C@@H]2O[C@H](CO)CC[C@@H]2O[C@@H]1CCc1ccc(-c2cccc(OC)c2)cc1	i	nt	i
C[C@@H]1CCCCO[C@H](CN(C)Cc2ccc3c(c2)OCO3)[C@H](C)CN([C@@H](C)CO)C(=O)c2cc(NC(=O)Nc3ccccc3)ccc2O1	i	i	?
O=C(c1cccc(F)c1)N1CC(=O)N2[C@H](CO)[C@@H](c3ccc(/C=C/c4ccccc4)cc3)[C@H]2C1	i	nt	i
C[C@@H]1CN([C@@H](C)CO)C(=O)c2cccc(NC(=O)Nc3ccc(C(F)(F)F)cc3)c2O[C@@H]1CN(C)Cc1ccncc1	i	nt	i
C[C@H]1CN([C@@H](C)CO)C(=O)c2cccc(NC(=O)c3nc4ccccc4s3)c2O[C@@H]1CN(C)Cc1ccc(C(=O)O)cc1	i	i	i
CCCN1C[C@H](C)[C@@H](OC)CN(C)C(=O)c2ccc(NC(=O)Nc3cccc(F)c3)cc2OC[C@H]1C	nt	i	i
C[C@H](CO)N1C[C@H](C)[C@H](CN(C)Cc2ccc(-c3ccccc3)cc2)Oc2ccc(NC(=O)CCCCCC(=O)Nc3ccccc3N)cc2CC1=O	i	i	-83
CO[C@H]1CN(C)C(=O)c2ccc(NC(=O)Nc3ccc(C(F)(F)F)cc3)cc2OC[C@H](C)NC[C@@H]1C	i	nt	i
CO[C@@H]1CN(C)C(=O)c2ccc(NC(=O)C3CCCC3)cc2OC[C@H](C)N(C(=O)CC2CC2)C[C@H]1C	nt	i	i
Cc1ccc(S(=O)(=O)N(C)C[C@@H]2OCCCC[C@@H](C)Oc3ccc(NC(=O)Nc4ccc5c(c4)OCO5)cc3C(=O)N([C@@H](C)CO)C[C@H]2C)cc1	nt	nt	i
COC(=O)c1ccc(CN2CC(=O)N3[C@H](CO)[C@@H](c4ccc(-c5ccccc5F)cc4)[C@H]3C2)cc1	i	nt	-83.2
O=C(C[C@H]1CC[C@@H]2[C@H](COC[C@H](O)CN2Cc2cc(F)cc(F)c2)O1)NC1CCCC1	i	i	i
CCC(=O)N1CC2(C1)CN(Cc1ccccc1Cl)[C@H](CO)c1[nH]c3cc(OC)ccc3c12	i	nt	-85
CO[C@H]1CN(C)C(=O)c2ccc(NC(=O)C3CC3)cc2OC[C@@H](C)N(Cc2cncnc2)C[C@@H]1C	nt	i	nt
C[C@H](CO)N1C[C@H](C)[C@H](CN(C)Cc2ccc(C(=O)O)cc2)Oc2c(NC(=O)c3cnccn3)cccc2C1=O	i	i	i
C[C@H](O)C#Cc1ccc([C@H]2[C@H](CO)N3CCCCN(C(=O)Nc4ccccc4)C[C@@H]23)cc1	i	i	i
CO[C@H]1CN(C)C(=O)c2ccc(NS(=O)(=O)CC(F)(F)F)cc2OC[C@@H](C)N(Cc2nccs2)C[C@H]1C	nt	i	-88
COc1ccc2c3c([nH]c2c1)[C@H](CO)N(C(C)=O)CC31CCN(C(=O)Nc2ccccc2F)CC1	i	nt	-89
Cc1ccccc1-c1ccc(C2[C@@H]3CN(S(=O)(=O)c4ccccc4C)C[C@H]2N3)cc1 (stereo not given in full)	-98!	nt	i
CCCNC(=O)[C@@H]1[C@@H](CO)[C@@H]2Cn3c(cccc3=O)[C@@H]2N1CC1CCCCC1	i	i	i
SMILES	C diff growth	Tcruzi prolif	Pf Dd2 growth
COc1ccc(S(=O)(=O)Nc2ccc3c(c2)CC(=O)N([C@@H](C)CO)C[C@H](C)[C@@H](CN(C)Cc2ccc(C(F)(F)F)cc2)O3)cc1	i	i	i
C[C@@H]1CCCCO[C@H](CN(C)Cc2ccccc2)[C@H](C)CN([C@@H](C)CO)C(=O)c2cc(NC(=O)Nc3ccc(F)cc3)ccc2O1	i	i	-84.4
CC(C)NC(=O)Nc1cccc2c1O[C@H](CN(C)C(=O)Nc1ccc(C(F)(F)F)cc1)[C@H](C)CN([C@@H](C)CO)C2=O	i	i	-84.7
COc1ccc(NC(=O)N(C)C[C@@H]2Oc3c(NC(=O)CCCCCC(=O)Nc4ccccc4N)cccc3C(=O)N([C@@H](C)CO)C[C@@H]2C)cc1	i	nt	i
C[C@@H]1CCCCO[C@H](CN(C)Cc2ccc(C(=O)Nc3ccccc3N)cc2)[C@@H](C)CN([C@H](C)CO)C(=O)c2cc(NS(=O)(=O)c3ccc(Cl)cc3)ccc2O1	i	i	-82.3
C[C@@H]1CN([C@H](C)CO)S(=O)(=O)c2ccc(C3=CCCC3)cc2O[C@H]1CN(C)C(=O)C1CCCCC1	i	i	i
C[C@@H]1CN([C@@H](C)CO)C(=O)c2cccc(NC(=O)Nc3ccc(C(F)(F)F)cc3)c2O[C@H]1CN(C)C(=O)Nc1cccc2ccccc12	i	i	-88.4
C[C@@H]1CCCCO[C@H](CN(C)S(=O)(=O)c2ccccc2)[C@@H](C)CN([C@H](C)CO)C(=O)c2cc(NS(=O)(=O)c3cccs3)ccc2O1	i	i	nt
CCC(=O)N1CCC2(CC1)CN(C(=O)Nc1ccccc1F)[C@H](CO)c1[nH]c3cc(OC)ccc3c12	nt	nt	i
CS(=O)(=O)Nc1ccc2c(c1)[C@@H]1C[C@H](CC(=O)N3CCOCC3)O[C@@H](CO)[C@@H]1O2	i	i	i
Cc1noc(C)c1NC(=O)N(C)C[C@@H]1Oc2c(NS(=O)(=O)c3c(C)noc3C)cccc2C(=O)N([C@@H](C)CO)C[C@@H]1C	i	i	i
C[C@H]1CN([C@@H](C)CO)C(=O)c2c(c3ccccc3n2C)-c2ccccc2CO[C@H]1CN(C)C(=O)Nc1ccnc(N2CCOCC2)c1	i	nt	i
CC(C)NC(=O)N(C)C[C@H]1Oc2cc(C#Cc3cccc(F)c3)ccc2S(=O)(=O)N([C@H](C)CO)C[C@@H]1C	i	i	i
COc1ccc2c3c(n(C)c2c1)[C@H](CO)N(C(=O)Nc1ccc(F)cc1)CC31CCN(Cc2ccccc2F)CC1	i	nt	i
COc1ccc(NC(=O)Nc2ccc3c(c2)C(=O)N([C@@H](C)CO)C[C@@H](C)[C@H](CN(C)C(=O)Cc2ccccc2)OCCCC[C@H](C)O3)cc1	i	i	i
COc1ccccc1NC(=O)N1CCCCN2[C@H](CO)[C@H](c3ccc(C#CC4CC4)cc3)[C@H]2C1	i	nt	i
CCC(=O)N1CC2(CN(C(=O)Nc3ccc(F)cc3)C2)c2c([nH]c3cc(OC)ccc23)[C@H]1CO	i	nt	i
N#C[C@H]1[C@@H](c2ccc(C3=CCCCC3)cc2)[C@@H](CO)N1C(=O)NC1CCCC1	i	nt	i
CO[C@@H]1CN(C)C(=O)c2ccc(NC(=O)C3CCC3)cc2OC[C@@H](C)N(CC2CCCCC2)C[C@H]1C	i	nt	-83
C[C@@H]1CCCCO[C@@H](CN(C)C(=O)C2CCCCC2)[C@H](C)CN([C@H](C)CO)C(=O)c2cc(NC(=O)Nc3ccc4c(c3)OCO4)ccc2O1	i	107	i

Source: PubChem BioAssay (Broad Institute)
